Common to all, as to experiment: DAPPL (digital affinity profiling via proximity ligation, sequencing); 10 mM Tris-HCl pH 7.5, 50 mM NaCl, 1 mM DTT, 4% glycerol, room temperature, 30 min; GST-TFs on glutathione beads, 16-mer random dsDNA library, 0.1% formaldehyde crosslink after washing; high values mean tight binding
The target of one test is T1, FLI1 (Homo sapiens, UniProt Q01543 1-452).
T1 sequence: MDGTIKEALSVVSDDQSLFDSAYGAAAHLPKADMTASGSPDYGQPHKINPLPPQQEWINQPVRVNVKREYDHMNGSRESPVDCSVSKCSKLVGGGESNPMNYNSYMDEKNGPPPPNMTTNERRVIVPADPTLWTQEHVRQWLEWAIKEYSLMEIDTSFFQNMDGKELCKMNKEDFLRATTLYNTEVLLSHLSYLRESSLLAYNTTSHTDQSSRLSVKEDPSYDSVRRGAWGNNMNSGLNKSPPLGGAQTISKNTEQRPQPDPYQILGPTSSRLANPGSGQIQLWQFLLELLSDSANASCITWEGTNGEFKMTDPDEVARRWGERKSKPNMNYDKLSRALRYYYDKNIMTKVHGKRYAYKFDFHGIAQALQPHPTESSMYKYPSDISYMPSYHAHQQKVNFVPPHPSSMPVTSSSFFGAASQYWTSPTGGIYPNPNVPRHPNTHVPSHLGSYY
Particulars: protein: recombinant; tags: N-terminal GST; dsDNA, one strand shown. The method in brief:
(§1)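 Binding signal is given per hexamer as its read frequency for a factor divided by its frequency in the tag-only sample. GST-fused human transcription factors were expressed in yeast, captured on glutathione beads, barcoded with DNA and pooled with that sample, then incubated with 200 nmole of a 16-mer random double-stranded DNA library in Tris/NaCl/DTT/glycerol buffer for 30 min at room temperature. The pools were then washed, crosslinked, proximity-ligated, amplified by PCR and sequenced on an Illumina NextSeq500.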

In the next test the target is T2, ELK1 (Homo sapiens, UniProt P19419 1-428).
T2 sequence: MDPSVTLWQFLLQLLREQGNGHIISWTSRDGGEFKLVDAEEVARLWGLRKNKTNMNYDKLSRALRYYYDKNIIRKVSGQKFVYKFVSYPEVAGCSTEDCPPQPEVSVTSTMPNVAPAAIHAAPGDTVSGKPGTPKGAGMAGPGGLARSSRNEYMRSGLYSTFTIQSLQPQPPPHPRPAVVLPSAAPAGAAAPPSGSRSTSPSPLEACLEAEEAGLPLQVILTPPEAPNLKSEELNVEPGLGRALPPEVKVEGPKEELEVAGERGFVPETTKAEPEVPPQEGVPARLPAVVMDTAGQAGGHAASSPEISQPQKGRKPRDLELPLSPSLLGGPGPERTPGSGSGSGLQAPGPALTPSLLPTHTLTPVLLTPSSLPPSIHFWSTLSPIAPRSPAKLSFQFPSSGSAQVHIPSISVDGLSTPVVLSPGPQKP
Conditions: protein: recombinant; tags: N-terminal GST; dsDNA, one strand shown. The method in brief:
as §1

Another test concerns the target T3, GABPA (Homo sapiens, UniProt Q06546 1-454).
T3 sequence: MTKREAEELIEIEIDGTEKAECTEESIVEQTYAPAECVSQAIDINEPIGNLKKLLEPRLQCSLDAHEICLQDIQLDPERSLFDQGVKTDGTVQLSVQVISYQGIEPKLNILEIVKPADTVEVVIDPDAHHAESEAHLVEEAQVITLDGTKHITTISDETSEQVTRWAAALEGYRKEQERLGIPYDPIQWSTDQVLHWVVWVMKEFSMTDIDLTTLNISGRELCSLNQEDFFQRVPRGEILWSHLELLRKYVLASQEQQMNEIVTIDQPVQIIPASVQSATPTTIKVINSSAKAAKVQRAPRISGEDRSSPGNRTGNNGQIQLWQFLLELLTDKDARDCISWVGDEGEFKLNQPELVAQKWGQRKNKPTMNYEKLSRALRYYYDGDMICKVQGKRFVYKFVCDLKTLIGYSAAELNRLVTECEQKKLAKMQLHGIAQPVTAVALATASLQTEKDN
Particulars: protein: recombinant; tags: N-terminal GST; dsDNA, one strand shown. The method in brief:
as §1

In a further test the target is T4, ERG (Homo sapiens, UniProt P11308 1-479).
T4 sequence: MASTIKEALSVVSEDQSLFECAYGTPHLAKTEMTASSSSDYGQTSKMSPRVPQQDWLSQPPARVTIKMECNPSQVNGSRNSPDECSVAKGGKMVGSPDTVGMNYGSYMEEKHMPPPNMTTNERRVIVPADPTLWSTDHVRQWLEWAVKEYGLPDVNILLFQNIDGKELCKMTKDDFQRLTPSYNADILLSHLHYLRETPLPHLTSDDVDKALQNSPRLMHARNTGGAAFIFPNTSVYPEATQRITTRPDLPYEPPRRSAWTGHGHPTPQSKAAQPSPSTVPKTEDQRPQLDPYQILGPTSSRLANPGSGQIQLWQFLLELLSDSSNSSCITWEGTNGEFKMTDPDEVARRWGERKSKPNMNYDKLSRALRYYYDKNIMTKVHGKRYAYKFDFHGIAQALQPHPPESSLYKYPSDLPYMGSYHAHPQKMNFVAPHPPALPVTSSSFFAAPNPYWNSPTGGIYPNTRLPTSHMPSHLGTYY
Conditions: protein: recombinant; tags: N-terminal GST; dsDNA, one strand shown. A digest of the protocol: as §1

Another test concerns the target ELF1 (Homo sapiens, UniProt P32519 1-619). Particulars: protein: recombinant; tags: N-terminal GST; dsDNA, one strand shown. A digest of the protocol: as §1
Another test has as its target T5, EHF (Homo sapiens, UniProt Q9NZC4 1-300).
T5 sequence: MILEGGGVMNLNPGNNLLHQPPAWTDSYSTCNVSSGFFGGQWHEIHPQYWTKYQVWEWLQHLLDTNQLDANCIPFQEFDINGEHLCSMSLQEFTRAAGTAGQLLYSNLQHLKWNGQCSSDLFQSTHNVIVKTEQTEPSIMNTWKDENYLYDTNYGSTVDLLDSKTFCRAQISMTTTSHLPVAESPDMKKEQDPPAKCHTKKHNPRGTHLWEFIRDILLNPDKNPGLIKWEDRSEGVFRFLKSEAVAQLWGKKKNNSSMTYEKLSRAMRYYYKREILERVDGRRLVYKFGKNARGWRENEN
Conditions: protein: recombinant; tags: N-terminal GST; dsDNA, one strand shown. A digest of the protocol: as §1

For a further test, the target named is SPI1 (Homo sapiens, UniProt P17947 1-270). Conditions: protein: recombinant; tags: N-terminal GST; dsDNA, one strand shown. The method in brief:
as §1

For another test, the target named is SPIB (Homo sapiens, UniProt Q01892 1-262). Particulars: protein: recombinant; tags: N-terminal GST; dsDNA, one strand shown. The method in brief:
as §1

A further test concerns the target T6, ELK3 (Homo sapiens, UniProt P41970 1-407).
T6 sequence: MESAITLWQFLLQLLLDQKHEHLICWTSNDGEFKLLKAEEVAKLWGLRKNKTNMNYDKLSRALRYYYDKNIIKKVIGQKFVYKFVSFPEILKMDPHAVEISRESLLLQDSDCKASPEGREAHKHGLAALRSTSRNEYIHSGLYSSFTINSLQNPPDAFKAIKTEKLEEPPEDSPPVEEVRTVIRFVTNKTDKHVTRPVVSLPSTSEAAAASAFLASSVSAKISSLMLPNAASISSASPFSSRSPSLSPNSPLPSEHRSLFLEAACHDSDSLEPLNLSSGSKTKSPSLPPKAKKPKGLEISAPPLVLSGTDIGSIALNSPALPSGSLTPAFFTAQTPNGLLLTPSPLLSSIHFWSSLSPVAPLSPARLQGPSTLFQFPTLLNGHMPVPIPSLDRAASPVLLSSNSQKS
Particulars: protein: recombinant; tags: N-terminal GST; dsDNA, one strand shown. A digest of the protocol: as §1

A further test concerns the target T7, FEV (Homo sapiens, UniProt Q99581 1-238).
T7 sequence: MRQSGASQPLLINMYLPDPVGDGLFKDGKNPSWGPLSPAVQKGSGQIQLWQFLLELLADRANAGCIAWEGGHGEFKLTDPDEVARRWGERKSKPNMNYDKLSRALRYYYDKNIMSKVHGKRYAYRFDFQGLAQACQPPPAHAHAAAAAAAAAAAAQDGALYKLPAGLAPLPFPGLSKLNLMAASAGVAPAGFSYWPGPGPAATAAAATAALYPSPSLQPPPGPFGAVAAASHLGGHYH
Particulars: protein: recombinant; tags: N-terminal GST; dsDNA, one strand shown. A digest of the protocol: as §1

The next test deals with ETV5 (Homo sapiens, UniProt P41161 1-510). Particulars: protein: recombinant; tags: N-terminal GST; dsDNA, one strand shown. The method in brief:
as §1

For another test, the target named is HSF1 (Homo sapiens, UniProt Q00613 1-529). Particulars: protein: recombinant; tags: N-terminal GST; chain copies: 3; dsDNA, one strand shown. A digest of the protocol: as §1
A further test deals with T8, SPIC (Homo sapiens, UniProt Q8N5J4 1-248).
T8 sequence: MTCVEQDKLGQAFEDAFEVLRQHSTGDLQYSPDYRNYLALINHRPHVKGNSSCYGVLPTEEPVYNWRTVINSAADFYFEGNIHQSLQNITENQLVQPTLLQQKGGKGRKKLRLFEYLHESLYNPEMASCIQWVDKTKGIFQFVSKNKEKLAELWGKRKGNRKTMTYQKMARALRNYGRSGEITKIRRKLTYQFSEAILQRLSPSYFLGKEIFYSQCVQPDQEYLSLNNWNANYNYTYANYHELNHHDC
Conditions: protein: recombinant; tags: N-terminal GST; dsDNA, one strand shown. The method in brief: as §1

Another test addresses ELF4 (Homo sapiens, UniProt Q99607 1-663). Conditions: protein: recombinant; tags: N-terminal GST; dsDNA, one strand shown. The method in brief:
as §1

The next test addresses T9, ELK4 (Homo sapiens, UniProt P28324-2 1-405).
T9 sequence: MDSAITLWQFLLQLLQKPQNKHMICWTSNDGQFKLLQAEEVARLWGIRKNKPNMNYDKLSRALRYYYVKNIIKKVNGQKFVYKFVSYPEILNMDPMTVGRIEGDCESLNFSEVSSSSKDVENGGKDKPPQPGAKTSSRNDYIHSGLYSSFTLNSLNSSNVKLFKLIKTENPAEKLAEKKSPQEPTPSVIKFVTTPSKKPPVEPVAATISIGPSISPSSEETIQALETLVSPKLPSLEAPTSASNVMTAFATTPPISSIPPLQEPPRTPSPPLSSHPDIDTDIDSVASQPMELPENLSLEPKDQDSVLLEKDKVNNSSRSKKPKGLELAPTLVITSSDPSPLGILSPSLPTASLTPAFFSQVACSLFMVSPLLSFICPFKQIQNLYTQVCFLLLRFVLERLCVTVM
Conditions: protein: recombinant; tags: N-terminal GST; dsDNA, one strand shown. The method in brief: as §1

Another test addresses T10, ETV2 (Homo sapiens, UniProt O00321 1-342).
T10 sequence: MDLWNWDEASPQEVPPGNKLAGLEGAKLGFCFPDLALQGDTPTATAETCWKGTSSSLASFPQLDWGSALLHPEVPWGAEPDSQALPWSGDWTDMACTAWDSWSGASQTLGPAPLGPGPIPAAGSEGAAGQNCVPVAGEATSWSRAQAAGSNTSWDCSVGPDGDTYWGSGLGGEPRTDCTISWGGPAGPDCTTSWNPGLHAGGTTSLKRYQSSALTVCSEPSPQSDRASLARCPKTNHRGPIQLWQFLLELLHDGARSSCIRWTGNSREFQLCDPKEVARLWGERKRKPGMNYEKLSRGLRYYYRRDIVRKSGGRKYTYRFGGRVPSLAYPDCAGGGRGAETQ
Conditions: protein: recombinant; tags: N-terminal GST; dsDNA, one strand shown. The method in brief: as §1

The next test addresses T11, ELF3 (Homo sapiens, UniProt P78545 1-371).
T11 sequence: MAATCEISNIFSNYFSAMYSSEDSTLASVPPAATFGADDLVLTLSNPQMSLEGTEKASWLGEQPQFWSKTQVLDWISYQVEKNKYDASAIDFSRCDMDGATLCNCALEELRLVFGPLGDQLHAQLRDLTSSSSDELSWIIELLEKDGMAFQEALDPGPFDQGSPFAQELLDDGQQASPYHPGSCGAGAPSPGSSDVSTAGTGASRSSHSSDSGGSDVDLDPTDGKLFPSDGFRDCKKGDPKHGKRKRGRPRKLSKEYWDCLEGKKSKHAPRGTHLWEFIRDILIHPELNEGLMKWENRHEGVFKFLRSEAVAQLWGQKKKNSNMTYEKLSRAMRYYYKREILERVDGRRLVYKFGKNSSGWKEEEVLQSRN
Particulars: protein: recombinant; tags: N-terminal GST; dsDNA, one strand shown. The method in brief:
as §1

A further test has as its target CRX (Homo sapiens, UniProt O43186 1-299). Conditions: protein: recombinant; tags: N-terminal GST; dsDNA, one strand shown. The method in brief: as §1
The target in a further test is ETV1 (Homo sapiens, UniProt P50549 1-477). Particulars: protein: recombinant; tags: N-terminal GST; dsDNA, one strand shown. A digest of the protocol:
as §1

Sequence of ETV1 (P50549 whole entry): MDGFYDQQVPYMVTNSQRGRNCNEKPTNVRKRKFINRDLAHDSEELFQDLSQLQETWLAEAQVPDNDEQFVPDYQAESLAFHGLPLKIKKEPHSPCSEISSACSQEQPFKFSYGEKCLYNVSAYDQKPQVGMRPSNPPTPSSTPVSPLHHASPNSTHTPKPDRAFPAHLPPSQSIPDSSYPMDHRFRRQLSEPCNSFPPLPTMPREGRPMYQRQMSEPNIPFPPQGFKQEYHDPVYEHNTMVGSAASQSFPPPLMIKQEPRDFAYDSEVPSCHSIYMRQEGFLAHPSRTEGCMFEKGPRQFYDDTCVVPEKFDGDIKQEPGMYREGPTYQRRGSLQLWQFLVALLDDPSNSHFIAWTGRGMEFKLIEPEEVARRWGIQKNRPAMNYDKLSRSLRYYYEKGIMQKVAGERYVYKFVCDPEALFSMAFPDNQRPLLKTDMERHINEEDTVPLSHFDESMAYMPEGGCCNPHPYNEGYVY
Sequence of ELF4 (Q99607 whole entry): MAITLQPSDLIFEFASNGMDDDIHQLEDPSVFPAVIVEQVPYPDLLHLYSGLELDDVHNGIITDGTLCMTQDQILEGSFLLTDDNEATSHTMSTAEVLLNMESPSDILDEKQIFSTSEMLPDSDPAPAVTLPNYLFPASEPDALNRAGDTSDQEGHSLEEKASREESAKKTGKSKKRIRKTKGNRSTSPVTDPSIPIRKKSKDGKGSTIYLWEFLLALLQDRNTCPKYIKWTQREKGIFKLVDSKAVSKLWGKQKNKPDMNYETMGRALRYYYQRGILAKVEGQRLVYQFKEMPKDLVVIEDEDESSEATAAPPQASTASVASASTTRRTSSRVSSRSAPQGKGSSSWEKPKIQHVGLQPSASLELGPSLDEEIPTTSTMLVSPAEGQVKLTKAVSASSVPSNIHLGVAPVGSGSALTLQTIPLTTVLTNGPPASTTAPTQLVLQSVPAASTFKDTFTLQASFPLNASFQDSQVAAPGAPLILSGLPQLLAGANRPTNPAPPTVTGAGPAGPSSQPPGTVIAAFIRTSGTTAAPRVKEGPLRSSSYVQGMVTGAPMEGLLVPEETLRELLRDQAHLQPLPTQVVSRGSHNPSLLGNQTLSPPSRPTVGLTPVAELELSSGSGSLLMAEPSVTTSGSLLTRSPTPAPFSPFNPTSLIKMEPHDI
Sequence of CRX (O43186 whole entry): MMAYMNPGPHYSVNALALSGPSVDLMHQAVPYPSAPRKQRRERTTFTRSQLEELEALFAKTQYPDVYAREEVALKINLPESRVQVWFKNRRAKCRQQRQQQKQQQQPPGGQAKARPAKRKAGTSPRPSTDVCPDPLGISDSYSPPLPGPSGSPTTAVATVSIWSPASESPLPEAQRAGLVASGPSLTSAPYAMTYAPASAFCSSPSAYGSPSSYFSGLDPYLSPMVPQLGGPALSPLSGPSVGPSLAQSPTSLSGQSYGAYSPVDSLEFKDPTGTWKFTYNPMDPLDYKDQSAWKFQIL
Sequence of SPIB (Q01892 whole entry): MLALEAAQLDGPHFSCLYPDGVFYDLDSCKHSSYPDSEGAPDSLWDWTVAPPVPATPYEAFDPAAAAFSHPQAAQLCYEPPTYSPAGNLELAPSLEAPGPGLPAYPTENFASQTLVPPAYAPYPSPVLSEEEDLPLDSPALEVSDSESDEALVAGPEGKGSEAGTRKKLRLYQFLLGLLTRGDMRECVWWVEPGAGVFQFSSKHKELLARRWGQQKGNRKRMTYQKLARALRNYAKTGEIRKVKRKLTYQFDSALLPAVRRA
Sequence of ELF1 (P32519 whole entry): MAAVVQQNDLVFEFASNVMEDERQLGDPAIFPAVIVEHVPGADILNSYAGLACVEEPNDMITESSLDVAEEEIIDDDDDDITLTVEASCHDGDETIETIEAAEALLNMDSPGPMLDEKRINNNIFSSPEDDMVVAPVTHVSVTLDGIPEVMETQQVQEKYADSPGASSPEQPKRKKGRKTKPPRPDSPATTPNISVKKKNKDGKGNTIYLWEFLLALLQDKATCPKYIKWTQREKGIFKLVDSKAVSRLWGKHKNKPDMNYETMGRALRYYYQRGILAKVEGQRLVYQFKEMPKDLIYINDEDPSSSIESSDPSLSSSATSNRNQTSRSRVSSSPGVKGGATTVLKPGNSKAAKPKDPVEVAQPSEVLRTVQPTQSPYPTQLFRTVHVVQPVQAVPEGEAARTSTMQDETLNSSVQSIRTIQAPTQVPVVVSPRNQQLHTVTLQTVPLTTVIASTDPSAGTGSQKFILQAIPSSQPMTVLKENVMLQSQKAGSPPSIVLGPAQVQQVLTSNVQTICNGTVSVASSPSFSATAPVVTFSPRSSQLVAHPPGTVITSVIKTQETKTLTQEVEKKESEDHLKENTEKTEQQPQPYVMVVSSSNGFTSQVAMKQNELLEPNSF
Sequence of ETV5 (P41161 whole entry): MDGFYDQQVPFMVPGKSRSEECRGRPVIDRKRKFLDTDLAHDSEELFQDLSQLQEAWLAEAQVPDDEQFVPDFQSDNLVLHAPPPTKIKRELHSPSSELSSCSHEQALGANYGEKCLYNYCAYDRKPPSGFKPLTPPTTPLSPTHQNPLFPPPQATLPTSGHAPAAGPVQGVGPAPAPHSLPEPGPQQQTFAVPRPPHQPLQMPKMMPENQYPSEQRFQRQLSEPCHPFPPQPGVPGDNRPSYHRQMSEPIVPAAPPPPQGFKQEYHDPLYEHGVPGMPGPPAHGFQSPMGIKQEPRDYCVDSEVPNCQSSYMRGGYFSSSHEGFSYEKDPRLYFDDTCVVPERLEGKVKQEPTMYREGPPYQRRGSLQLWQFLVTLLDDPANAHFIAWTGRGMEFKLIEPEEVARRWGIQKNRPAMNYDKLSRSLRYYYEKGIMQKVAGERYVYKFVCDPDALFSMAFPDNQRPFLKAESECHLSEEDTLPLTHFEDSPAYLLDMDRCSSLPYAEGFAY
Sequence of HSF1 (Q00613 whole entry): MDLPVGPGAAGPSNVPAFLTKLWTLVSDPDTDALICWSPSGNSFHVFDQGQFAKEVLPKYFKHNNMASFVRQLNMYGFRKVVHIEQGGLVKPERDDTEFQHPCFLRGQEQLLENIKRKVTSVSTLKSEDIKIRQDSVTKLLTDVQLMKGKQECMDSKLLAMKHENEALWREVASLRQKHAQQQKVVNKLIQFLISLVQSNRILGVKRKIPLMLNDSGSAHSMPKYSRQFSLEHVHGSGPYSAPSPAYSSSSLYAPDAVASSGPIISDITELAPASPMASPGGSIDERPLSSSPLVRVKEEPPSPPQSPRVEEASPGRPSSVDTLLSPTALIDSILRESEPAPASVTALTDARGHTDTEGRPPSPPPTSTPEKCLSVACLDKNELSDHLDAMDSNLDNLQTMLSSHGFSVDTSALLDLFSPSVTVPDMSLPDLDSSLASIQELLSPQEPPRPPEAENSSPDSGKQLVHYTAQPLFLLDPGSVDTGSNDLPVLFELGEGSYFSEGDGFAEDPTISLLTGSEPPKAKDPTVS

As to CTAACG, the binding signal with FLI1 was 1.22 fold enrichment (6-mer frequency, TF over GST control); with ELK1, 1.23 fold enrichment (6-mer frequency, TF over GST control); with GABPA, 1.09 fold enrichment (6-mer frequency, TF over GST control); in the test with ERG, 1.21 fold enrichment (6-mer frequency, TF over GST control); in the test with ELF1, 1.13 fold enrichment (6-mer frequency, TF over GST control); in the test with EHF it was 1.13 fold enrichment (6-mer frequency, TF over GST control). For the same sequence, the binding signal with SPI1 is 1.26 fold enrichment (6-mer frequency, TF over GST control); with SPIB it was 1.11 fold enrichment (6-mer frequency, TF over GST control); in the test with ELK3 it was 1.19 fold enrichment (6-mer frequency, TF over GST control); with FEV it was 1.19 fold enrichment (6-mer frequency, TF over GST control); with ETV5 it was 1.19 fold enrichment (6-mer frequency, TF over GST control); with HSF1 it was 1.09 fold enrichment (6-mer frequency, TF over GST control). Also, the binding signal was 1.04 fold enrichment (6-mer frequency, TF over GST control) in the test with SPIC; 1.17 fold enrichment (6-mer frequency, TF over GST control) in the test with ELF4; 1.19 fold enrichment (6-mer frequency, TF over GST control) with ELK4; 1.01 fold enrichment (6-mer frequency, TF over GST control) with ETV2; 1.18 fold enrichment (6-mer frequency, TF over GST control) with ELF3; 1.1 fold enrichment (6-mer frequency, TF over GST control) with CRX. Moreover, the binding signal with ETV1 was 1.11 fold enrichment (6-mer frequency, TF over GST control).

Source of the values: publication PMC7862700, “An all-to-all approach to the identification of sequence-specific readers for epigenetic DNA modifications on cytosine”.
